# Bioassay records (PubChem BioAssay)
# TRPM1 prom inh – inhibitors of MITF-dependent TRPM1 promoter reporter, primary screen, cell-based, SK-MEL-5, single point, luciferase; inhibition, % at 12.5 µM; SK-MEL-5 TRPM1 promoter luciferase, 24 h; hit rate 0.83% among 330,000;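 active = mean inhibition across replicates of 60% or more, whatever share of single replicates reaches that level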
# TROY signal inh – inhibitors of TROY-driven NF-kB signaling, primary screen, Q293 LMP1-TROYcd cells, NF-kB luciferase, uHTS. hit rate 0.98% among 360,000. AID 1347056, 2019. Q293 LMP1-TROYcd NF-kB luciferase reporter, 4 h. inhibition, % at 10 µM;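 active = compounds whose plate-normalised and pattern-corrected inhibition of the luciferase reporter signal at the single screening dose is 50% or more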
# Peg3 prom inh – Peg3 promoter-driven luciferase inhibitors, primary screen, cell-based, HeLa, luciferase luminescence; HeLa PEG-Prom luciferase reporter, overnight; inhibition, % at 20 µM; hit rate 1.7% among 360,000; AID 588405, 2011;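 active = inhibition of at least 50% at 20 µM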
# Shn3 3UTR inh – reduction of Shn3 3'UTR firefly luciferase signal, primary screen, Schnurri-3 inhibitor project, cell-based, Clone20 osteoblasts, set 2; Clone20 osteoblast Shn3 3'UTR firefly luciferase, 24 h; inhibition, % at 12.5 µM; hit rate 0.52% among 360,000; AID 588674, 2011;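 active = mean inhibition of at least 75% with every replicate also reaching 75%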;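 note: 0% = median of neutral control wells and 100% = pilot-screen positive control compound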
# LMP1 NFkB inh – EBV LMP1-driven NF-kappaB luciferase reporter inhibitors, primary screen, cell-based, luminescence, single point; hit rate 0.69% among 350,000; LMP1-induced NF-kappaB luciferase reporter cells; inhibition, % at 12.5 µM; in the data active = inhibition above about 41%;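 note: 0% = neutral control wells and 100% = reference inhibitor control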
# TWEAK-Fn14 inh – inhibitors of TWEAK-Fn14 signaling, primary screen, luciferase reporter cells, uHTS; TWEAK-stimulated Fn14 reporter cells, luciferase luminescence, 8 h; inhibition, % at 10 µM; hit rate 2% among 360,000; in the data active = inhibition above about 50%
# * marks the source's active call; other numbers are inactive results; · = no result shown. Compounds with a hit are over-represented: about 4.1% of the library has one in this group of screens.
SMILES,TRPM1 prom inh,TROY signal inh,Peg3 prom inh,Shn3 3UTR inh,LMP1 NFkB inh,TWEAK-Fn14 inh
Cc1nn(CCc2n[nH]c(=S)n2C2CCCCC2)c(C)c1Br,8.0,6.2,-1.1,0.4,2.6,8.3
COc1ccc(C=CC(=O)c2ccc(OCc3ccccc3)c(OC)c2)cc1OC,·,-20.1,29.6,-14.6,7.5,-11.9
Cn1c(CSCc2ccc(Cl)c(Cl)c2)nnc1SCC(=O)Nc1nccs1,4.5,19.6,30.5,39.1,4.5,50.7*
COc1ccccc1OCC(O)Cn1c(=N)n(Cc2ccccc2)c2ccccc21 (stereo unspecified),19.9,-5.6,32.5,87.3*,-4.0,6.5
Cn1nnnc1Sc1ncnc2scc(-c3ccc(C#N)cc3)c12,91.7*,46.3,102.9*,80.2,57.1*,82.8*
CCN(CC(=O)Nc1cc(Cl)ccc1C)C(=O)C1CCN(c2ncnc3sc(C)c(C)c23)CC1,·,36.0,65.7*,56.8,10.7,38.5
C/C(=N\NC(=O)c1ccc(F)cc1)c1ccccn1,44.0,-70.9,14.6,89.0*,4.9,-14.1
O=C(Nc1c(Cl)cc2c(c1Cl)Cc1cc([N+](=O)[O-])ccc1-2)C(Cl)Cl,-15.1,13.5,-3.8,94.8*,-29.9,8.5
O=[N+]([O-])c1ccc(C=Nc2ccc(Cl)c([N+](=O)[O-])c2)s1,71.4*,-1.1,80.6*,80.1,-48.8,4.0
COc1ccc(NC(=O)CN(C)C(=O)c2oc3ccccc3c2C)cc1,19.9,-1.5,13.0,8.3,-7.5,20.8
O=C(NCc1ccc2c(c1)OCO2)NC1CCCCC1,-22.4,-4.3,-85.3,-17.3,-11.1,-3.9
CC1CCC(NC(=O)CN2C(=O)c3ccccc3S2(=O)=O)CC1 (stereo unspecified),2.9,-40.4,3.0,-3.4,-1.8,-0.8
Cc1ccc(C)c(NS(=O)(=O)c2ccc(NC(=O)CSc3ccc(Cl)cc3)cc2)c1,5.1,5.2,12.2,-3.9,3.5,-10.8
O=C1C2C(C(=O)N1/N=C/c1cccc([N+](=O)[O-])c1)C1C=CC2C12CC2 (stereo unspecified),-38.1,17.3,-138.0,-32.9,-5.4,3.9
O=S(=O)(Nc1ccc(-c2ccc3nncn3n2)cc1)c1ccccc1F,-1.9,-1.8,50.5*,-2.4,1.0,-20.4
C=CCC[C@@H](Cc1ccc(F)cc1)C(=O)OC[C@@H](Cc1c[nH]c2ccccc12)NC(=O)[C@@H](CC=C)CC(=O)N(CCO)Cc1ccccc1,16.2,26.0,37.9,-1.8,1.7,49.2
O=S(=O)(Nc1ccc(O)c2ccccc12)c1ccc(F)cc1,29.0,31.2,-8.1,23.6,6.2,28.4
CCOC(=O)C1=CCN(S(=O)(=O)c2ccc(C)cc2)C1c1ccc(Cl)cc1 (stereo unspecified),·,-2.9,29.4,8.0,·,14.3
CCOc1cccc(CN2CCN(CCCc3ccccc3)C(CCO)C2)c1O (stereo unspecified),15.8,-24.7,4.3,-27.2,5.4,11.7
CCCCOc1ccc(/C=C/C(=O)N(CC)CC(=O)Nc2ccc3c(c2)OCCO3)cc1OC,6.8,23.4,17.1,8.7,7.3,18.5
CCCCn1c(=N)n(CCOc2ccc(C)cc2)c2ccccc21,64.1*,13.7,100.1*,32.2,-0.6,-6.5
COc1cc(OC)c(OC)cc1/C=N/n1c(C)nc2ccccc2c1=O,-11.0,12.6,-0.2,8.0,0.6,96.9*
O=C(c1ccoc1)N1CCN(c2cc(-c3ccco3)nc3cc(-c4ccccc4)nn23)CC1,·,0.5,73.6*,70.0,15.9,17.8
c1ccc(-c2oc3ncnc(NCCCN4CCOCC4)c3c2-c2ccccc2)cc1,4.8,9.1,38.6,11.8,7.6,-22.7
CN(C)C(=O)/C(C#N)=C\c1cc(Br)c(Sc2ccc(Cl)cc2)o1,16.5,31.0,78.4*,-2.9,17.6,88.0*
SMILES,TRPM1 prom inh,TROY signal inh,Peg3 prom inh,Shn3 3UTR inh,LMP1 NFkB inh,TWEAK-Fn14 inh
O=C1N(c2ccccc2C(F)(F)F)O[C@]1(c1ccccc1)C1CCCCC1,7.9,-6.7,65.4*,-1.0,9.2,4.8
C/C(=N/Nc1ccccc1[N+](=O)[O-])c1ccc([N+](=O)[O-])cc1,-0.5,50.7*,1.1,-59.7,6.9,-23.2
O=C(Nc1nc2ccccc2c(=O)[nH]1)c1ccccc1SCc1ccccc1,-3.0,-9.7,23.3,18.5,-0.2,33.7
O=C(CC[C@H]1O[C@@H](n2ccc(=O)[nH]c2=O)[C@H](O)[C@@H]1O)N[C@H](Cc1ccccc1)C(=O)NCC1CCCCC1,·,10.4,7.3,-24.1,·,-7.8
Cc1ccc(C(=O)Oc2ccc(-c3nnco3)cc2)o1,-9.0,4.3,-5.8,4.1,1.8,-3.8
Cc1nnsc1NC(=O)OCC(C)(C)C,7.7,2.1,18.6,11.8,0.4,-13.1
COc1ccccc1C(=O)NC(=S)Nc1cccnc1Cl,-38.0,78.3*,-91.3,-18.5,27.7,95.4*
O=C(Nc1ccc(S(=O)(=O)N2CCCCC2)cc1)C1CC(=O)N(Cc2ccccc2)C1 (stereo unspecified),11.7,3.4,9.8,-2.0,6.2,9.6
O=[N+]([O-])c1ccc(CN2CCN(c3ccc(Cl)cc3)CC2)o1,3.2,1.1,16.9,13.5,-7.7,-27.6
COc1ccc(CCNc2nc(C)nc3c2oc2ccccc23)cc1OC,7.8,53.3*,42.6,75.1,17.3,46.4
CC(=O)Nc1ccc(NC(=O)CS(=O)(=O)c2cn(CC(=O)N3CCCC3)c3ccccc23)cc1,-11.6,-3.0,-20.4,5.2,-2.2,-4.8
CN(C)c1ccc(Nc2ncnc3ccc(Br)cc23)cc1,-14.5,48.0,-0.2,-3.0,9.9,82.2*
COCCN(Cc1cc2cc(C)ccc2[nH]c1=O)S(=O)(=O)c1ccc(Cl)cc1,5.5,2.2,0.8,7.3,-2.3,-5.8
Nc1nonc1-n1nnc(C(=O)N/N=C/c2cc(Cl)ccc2O)c1CN1CCCCCC1,26.8,-18.6,53.7*,66.2,13.0,-31.8
CCOc1ccccc1N1CCN(C(=O)c2cn(CC3CCCCC3)nn2)CC1,-25.3,-70.1,-169.1,-57.5,-24.0,-39.0
Cc1ccc(S(=O)(=O)Nc2ccccc2-c2ccccc2NS(=O)(=O)c2ccc(C)cc2)cc1,6.8,51.5*,33.4,-3.9,6.1,-1.4
CC1(C)CC2CC(C)(CN2S(=O)(=O)c2ccc(C(=O)Nc3ccc(S(=O)(=O)N4CCOCC4)cc3)cc2)C1 (stereo unspecified),12.3,31.6,26.1,79.1,-5.0,42.2
NC(=S)n1[nH]c(-c2ccc([N+](=O)[O-])cc2)c(N=Nc2cccc([N+](=O)[O-])c2)c1=O,15.4,64.2*,48.8,41.3,-4.2,70.8*
